From PubChem BioAssay come the findings set out here.

One assay addresses Albumin (Bos taurus) (UniProt P02769). Description: bovine serum albumin binders on microarray, profiling panel, artefact control for SMM control protein annotation, biochemical, small-molecule microarray, Alexa647 label, 635/667 nm fluorescence (AID 1118).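 Also: score merges 667 nm emission intensity and signal-to-noise per printed compound spot.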 The settings on record: BSA-A647 binding, fluorescence 635 nm, higher = more signal.
The nature of assay [1]: small-molecule microarray binders of probe aXIP, primary screen, biochemical, NeuroSMM set, 635/667 nm fluorescence (AID 1119).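 Also: probe is the protein aXip251-270 applied at 1 µg/mL to compound-printed slides; binding of probe to printed compounds measured as 667 nm fluorescence plus signal to noise.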 The following applies: higher = more signal, called active from +8 up or from −8 down.
A short description of assay [2]: small-molecule binders of probe aNOTCH3, primary screen, biochemical, small-molecule microarray, 635/667 nm fluorescence (AID 1120).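 Also: probe is a biotin-tagged antibody raised against NOTCH3 rather than NOTCH3 protein; score merges spot fluorescence near 667 nm with spot signal to noise.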 The settings on record: higher = more signal.
Assay [3] can be described thus: small-molecule binders of probe aNOTCH2, primary screen, biochemical, small-molecule microarray, 635/667 nm fluorescence (AID 1121).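 Also: score merges feature fluorescence read at 667 nm with its signal to noise.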 The settings on record: higher = more signal.
Assay [4] has as its target Carbonic anhydrase 2 (Homo sapiens) (UniProt P00918). As to the kind of experiment: CAII small-molecule binders, profiling panel, biochemical, small-molecule microarray, Alexa647-labelled CAII (AID 1122). The following applies: CAII-A647 binding fluorescence, higher = more signal.
Assay [5] is described as follows: COS7 lysate on small-molecule microarray, probe aHis, 635 nm (AID 1123).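 Also: z-score combines 667nm fluorescence intensity with signal-to-noise per printed compound spot.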 The following applies: COS7 cell lysate, fluorescence, higher = more signal.
A short description of assay [6]: compound binding in COS7 lysate, probe aLAP1, primary screen, cell lysate, small-molecule microarray (AID 1124).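 Also: lysate comes from COS7 cells expressing LAP1 and is applied at 0.3 µg/mL; score merges spot fluorescence near 667 nm with signal-to-noise over triplicate slides.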 The settings on record: probe aLAP1, fluorescence, higher = more signal.
For another assay, the system named is Sam68 (KHDRBS1). As to the kind of experiment: Sam68 small-molecule binders, primary screen, biochemical, small-molecule microarray, 635 nm fluorescence (AID 1125).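 Also: score merges 667 nm channel intensity with signal to noise over triplicate slides.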 The settings on record: small-molecule microarray binding, higher = more signal.
The subject of assay [7] is Chordin-like protein 2 (CHRDL2). Description: CHRDL2 small-molecule binders, primary screen, biochemical, small-molecule microarray, 635 nm fluorescence (AID 1126).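 Also: printed compound slides probed with Chrdl2 protein at 4 µg/mL for 1 h at 4 C; score merges 667 nm emission intensity with signal to noise over three replicate slides.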 The following applies: small-molecule microarray binding, fluorescence 635 nm; higher = more signal.
In assay [8] the target is Concanavalin-A (Canavalia ensiformis) (UniProt P02866). Description: ConA small-molecule binders, primary screen, artefact control for SMM control protein annotation, biochemical, small-molecule microarray, Alexa647 label, 635 nm (AID 1127).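 Also: z combines 667 nm emission intensity with signal-to-noise across three replicate slides.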 The settings on record: ConA-A647 binding fluorescence, higher = more signal.
Assay [9] is described as follows: anti-His antibody binders, primary screen, artefact control for SMM control protein annotation, biochemical, small-molecule microarray, 635 nm fluorescence (AID 1128).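 Also: score merges feature fluorescence with signal-to-noise for each printed compound spot.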 The settings on record: anti-His Alexa647 antibody binding, higher = more signal.
The subject of assay [10] is Human papillomavirus type 1a E7 protein (residues 1-88). Description: HPV1a E7 small-molecule binders, primary screen, biochemical, small-molecule microarray, residues 1-88, 635 nm (AID 1129). The settings on record: small-molecule microarray binding, fluorescence 635 nm; higher = more signal.
For assay [11], the target named is Focal adhesion kinase 1 (Homo sapiens) (UniProt Q05397). Description: small-molecule microarray binders of FAK, primary screen, biochemical, 635/667 nm fluorescence, BSA, DTT (AID 1130).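 Also: composite of spot emission at 667 nm and signal to noise over triplicate slides.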 The following applies: PTK2 binding, 635 nm fluorescence, higher = more signal.
The test system of assay [12] is Fibrinogen (Alexa647-labelled). Description: fibrinogen binders on compound microarrays, profiling panel, artefact control for SMM control-protein annotation, biochemical, small-molecule microarray, 635/667 nm fluorescence (AID 1131).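 Also: z-score merges 667 nm fluorescence with per-spot signal-to-noise over triplicate slides.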 The following applies: fibrinogen-A647 binding fluorescence, higher = more signal.
Assay [13] deals with Follistatin (Homo sapiens) (UniProt P19883). Description: follistatin binders on small-molecule microarrays, primary screen, biochemical, small-molecule microarray, 635/667 nm fluorescence (AID 1132). The following applies: FST binding, 635 nm fluorescence, higher = more signal.
In assay [14] the target is Fibroblast growth factor 2 (Homo sapiens) (UniProt P09038). As to the kind of experiment: FGF2 binders on small-molecule microarrays, primary screen, biochemical, small-molecule microarray, 635/667 nm fluorescence (AID 1133). The following applies: small-molecule microarray binding, FGF2, fluorescence 635/667; higher = more signal.
A short description of assay [15]: mitochondrial membrane potential change in A549 cells, profiling panel, cell-based, JC-1 fluorescence, basal, 24 h, 100 nL (AID 1138).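 Also: A549 lung adenocarcinoma cells under basal conditions with no added stimulus; test concentration not given here.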 The following applies: higher = more signal.
For the next assay, the system named is Lefty1. As to the kind of experiment: Lefty1 binders on small-molecule microarrays, primary screen, biochemical, small-molecule microarray, 635/667 nm fluorescence (AID 1139). The following applies: small-molecule microarray binding, fluorescence 635/667; higher = more signal.
Assay [16] deals with wheat germ agglutinin (Triticum aestivum), Alexa647-labelled. As to the kind of experiment: wheat germ agglutinin binders on compound microarrays, profiling panel, artefact control for SMM control-protein annotation, biochemical, small-molecule microarray, 635/667 nm fluorescence (AID 1140).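 Also: score merges 667 nm feature emission with signal to noise over triplicate slides.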 The settings on record: WGA-A647 binding, 635 nm fluorescence, higher = more signal.
For assay [17], the target named is Luciferin 4-monooxygenase (Photinus pyralis) (UniProt P08659). Description: firefly luciferase enzyme inhibitors, primary screen, biochemical, luminescence, purified enzyme, 2006 set (AID 1141).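 Also: cell-free assay with purified firefly luciferase at 100 ng per well in PBS; test concentration not given here.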 The following applies: SteadyGlo luminescence, 30 min, higher = more signal, called active from +8 up or from −8 down.

Molecules are shown by their SMILES. Activity calls are given as the source filed them.

Sequence of Fibroblast growth factor 2 (Homo sapiens) (P09038 whole entry, looked up): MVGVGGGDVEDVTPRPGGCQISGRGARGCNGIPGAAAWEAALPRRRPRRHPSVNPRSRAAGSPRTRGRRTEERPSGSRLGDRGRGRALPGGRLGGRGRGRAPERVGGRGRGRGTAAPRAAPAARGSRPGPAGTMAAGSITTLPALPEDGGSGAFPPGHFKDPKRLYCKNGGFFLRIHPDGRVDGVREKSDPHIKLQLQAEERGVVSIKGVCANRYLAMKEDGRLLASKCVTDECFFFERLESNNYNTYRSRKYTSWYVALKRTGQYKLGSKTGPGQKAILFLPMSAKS
Sequence of Focal adhesion kinase 1 (Homo sapiens) (Q05397 whole entry, looked up): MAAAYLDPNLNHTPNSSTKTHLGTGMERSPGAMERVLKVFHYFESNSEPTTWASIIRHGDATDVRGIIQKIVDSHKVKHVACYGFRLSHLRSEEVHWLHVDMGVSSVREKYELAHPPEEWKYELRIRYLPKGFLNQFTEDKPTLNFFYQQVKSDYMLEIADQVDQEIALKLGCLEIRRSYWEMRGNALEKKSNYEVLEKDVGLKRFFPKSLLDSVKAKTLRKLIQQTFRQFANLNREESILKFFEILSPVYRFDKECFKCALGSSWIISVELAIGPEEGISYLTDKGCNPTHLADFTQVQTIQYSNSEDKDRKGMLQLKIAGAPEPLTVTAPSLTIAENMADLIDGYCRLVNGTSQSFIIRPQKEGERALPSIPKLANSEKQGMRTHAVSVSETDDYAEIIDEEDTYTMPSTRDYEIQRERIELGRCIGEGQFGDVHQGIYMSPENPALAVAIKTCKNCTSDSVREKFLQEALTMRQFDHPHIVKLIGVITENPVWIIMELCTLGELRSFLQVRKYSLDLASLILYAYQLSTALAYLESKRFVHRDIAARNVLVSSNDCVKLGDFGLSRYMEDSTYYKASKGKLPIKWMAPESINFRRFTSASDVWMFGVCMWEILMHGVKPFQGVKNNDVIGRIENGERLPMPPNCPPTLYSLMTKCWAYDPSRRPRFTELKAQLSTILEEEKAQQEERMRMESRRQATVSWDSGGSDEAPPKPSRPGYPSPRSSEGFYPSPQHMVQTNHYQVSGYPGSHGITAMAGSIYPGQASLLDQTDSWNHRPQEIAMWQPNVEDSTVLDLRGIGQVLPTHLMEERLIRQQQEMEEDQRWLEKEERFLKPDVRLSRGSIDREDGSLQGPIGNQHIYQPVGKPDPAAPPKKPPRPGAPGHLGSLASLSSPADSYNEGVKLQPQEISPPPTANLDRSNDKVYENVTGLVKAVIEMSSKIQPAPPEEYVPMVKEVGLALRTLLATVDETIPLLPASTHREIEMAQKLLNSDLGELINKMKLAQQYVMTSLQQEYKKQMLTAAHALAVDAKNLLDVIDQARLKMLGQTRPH
Sequence of Concanavalin-A (Canavalia ensiformis) (P02866 whole entry, looked up): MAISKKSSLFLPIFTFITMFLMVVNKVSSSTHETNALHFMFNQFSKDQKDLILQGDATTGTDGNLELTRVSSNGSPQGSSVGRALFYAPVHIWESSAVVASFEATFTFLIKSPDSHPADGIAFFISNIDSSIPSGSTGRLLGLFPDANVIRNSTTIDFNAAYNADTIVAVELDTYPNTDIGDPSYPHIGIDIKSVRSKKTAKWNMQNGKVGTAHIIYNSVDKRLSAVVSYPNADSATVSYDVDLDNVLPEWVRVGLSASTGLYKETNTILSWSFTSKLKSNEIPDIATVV
Sequence of Follistatin (Homo sapiens) (P19883 whole entry, looked up): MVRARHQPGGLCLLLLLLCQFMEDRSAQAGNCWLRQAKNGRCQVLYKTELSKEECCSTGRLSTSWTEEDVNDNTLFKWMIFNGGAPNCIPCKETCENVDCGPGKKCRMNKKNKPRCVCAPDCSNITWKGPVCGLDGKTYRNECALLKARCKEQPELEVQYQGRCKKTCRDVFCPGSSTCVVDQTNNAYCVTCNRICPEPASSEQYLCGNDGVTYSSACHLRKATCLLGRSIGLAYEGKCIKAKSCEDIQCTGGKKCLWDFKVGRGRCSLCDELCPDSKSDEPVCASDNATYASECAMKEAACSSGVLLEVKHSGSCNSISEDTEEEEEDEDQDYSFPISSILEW
Sequence of Albumin (Bos taurus) (P02769 whole entry, looked up): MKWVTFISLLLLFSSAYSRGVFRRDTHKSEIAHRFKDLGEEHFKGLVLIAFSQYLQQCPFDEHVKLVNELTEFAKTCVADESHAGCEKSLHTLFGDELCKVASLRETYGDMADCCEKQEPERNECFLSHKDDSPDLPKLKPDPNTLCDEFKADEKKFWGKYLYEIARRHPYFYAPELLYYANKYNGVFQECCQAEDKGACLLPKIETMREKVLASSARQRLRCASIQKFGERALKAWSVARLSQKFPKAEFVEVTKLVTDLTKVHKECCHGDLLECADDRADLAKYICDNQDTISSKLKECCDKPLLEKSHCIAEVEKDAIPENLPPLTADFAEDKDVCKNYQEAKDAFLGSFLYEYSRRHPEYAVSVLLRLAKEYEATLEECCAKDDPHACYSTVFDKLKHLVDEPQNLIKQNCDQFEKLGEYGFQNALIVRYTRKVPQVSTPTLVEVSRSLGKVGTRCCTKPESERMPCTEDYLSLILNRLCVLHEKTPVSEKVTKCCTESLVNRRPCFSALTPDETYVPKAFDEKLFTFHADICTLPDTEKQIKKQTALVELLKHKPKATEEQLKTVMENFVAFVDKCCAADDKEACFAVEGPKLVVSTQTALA
Sequence of Luciferin 4-monooxygenase (Photinus pyralis) (P08659 whole entry, looked up): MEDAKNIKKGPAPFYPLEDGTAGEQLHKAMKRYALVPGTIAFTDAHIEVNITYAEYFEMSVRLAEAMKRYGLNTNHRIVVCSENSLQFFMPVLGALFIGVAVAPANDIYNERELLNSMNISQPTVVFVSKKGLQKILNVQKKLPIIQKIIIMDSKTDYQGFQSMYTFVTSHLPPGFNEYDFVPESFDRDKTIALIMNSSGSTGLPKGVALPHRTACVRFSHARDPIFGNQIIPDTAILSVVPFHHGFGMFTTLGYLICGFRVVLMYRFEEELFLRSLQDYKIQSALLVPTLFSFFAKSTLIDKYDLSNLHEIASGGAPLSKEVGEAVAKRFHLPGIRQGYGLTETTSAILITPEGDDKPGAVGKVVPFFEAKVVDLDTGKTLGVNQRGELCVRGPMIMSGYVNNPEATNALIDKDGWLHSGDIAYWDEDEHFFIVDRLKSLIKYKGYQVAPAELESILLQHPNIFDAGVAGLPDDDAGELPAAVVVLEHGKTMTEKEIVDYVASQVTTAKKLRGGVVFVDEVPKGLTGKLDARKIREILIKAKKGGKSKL

With `COc1ccc(NN2C(C(O)c3ccc(N(C)C)cc3)C=CC3C(=O)N(C4CCCCC4)C(=O)C32)cc1` (stereo not given), the composite z-score was determined as 0.906 with Albumin (Bos taurus); 0.391 in [2]; 0.0992 in assay [3]; 0.689 in [4]; 2.13 in assay [5]; 0.414 in [6]. The composite z-score in the assay with Sam68 (KHDRBS1) came to 1.31; in assay [7], 0.212; in assay [8], 1.16; in assay [9] it was 1.64; in assay [10], 1.22; in assay [11], 0.465. Moreover, the composite z-score is 0.941 in [12]; 0.731 in assay [13]; -0.24 in assay [14]; 0.27 in the assay on Lefty1; 0.667 in assay [16]. Besides, the composite Z-score in assay [1] is -0.247 (inactive). The values for the z-score in assay [15] and in [17] were -0.165 and 0.557 (inactive), respectively.

Regarding `CCCC[C@@H]1C[C@H]1[C@@H](NC(=O)c1cccnc1)c1ccc(Cl)cc1`, the composite z-score with Albumin (Bos taurus) was -1.41; in assay [2], -0.429; in assay [3], -0.185; in assay [4], -0.404; in assay [5], 0.878; in [6] it was -0.271. Further, the composite z-score with Sam68 (KHDRBS1) was -1.27; in [7] it was -1.95; in assay [8], -2.03; in [9], -1.38; in assay [10] it was -2.87; in assay [11] it was -0.518. The composite z-score was -2.97 in assay [12]; -2.16 in assay [13]; -2.46 in assay [14]; -2.59 in the assay on Lefty1; -1.72 in assay [16]. In assay [1], the composite Z-score is -0.29 (inactive). For the same compound, the z-score in assay [15] was 0.66; in assay [17], 0.928 (inactive).

`COc1cc(CO)cc(I)c1O[C@H]1C=C(C(=O)NCCO)C[C@@H](NC[C@@H]2CCCO2)[C@@H]1O`: the composite z-score in the assay with Albumin (Bos taurus) was 0.0917; in [2], 0.105; in [3], -0.14; in assay [4] it was -0.0877; in assay [5] it was -0.0856; in [6], 0.696. Also, the composite z-score was 1.16 in the assay on Sam68 (KHDRBS1); 0.0292 in [7]; 0.0446 in [8]; 0.296 in assay [9]; 0.63 in assay [10]; 0.106 in assay [11]. In addition, the composite z-score was 0.346 in assay [12]; 0.323 in assay [13]; 0.599 in [14]; 0.831 in the assay with Lefty1; 0.483 in assay [16]. Also, the composite Z-score in [1] was -0.791 (inactive). In addition, the z-score in assay [15] is 0.452; in assay [17] it was 0.758 (inactive).

Take `COCCOC(=O)N1C(=O)[C@@]2(c3cc(C#CC4=CCCCC4)ccc31)[C@H](c1ccc(OCCO)cc1)N1[C@H](c3ccccc3)[C@H](c3ccccc3)OC(=O)[C@H]1[C@@H]2C(=O)N1CCc2cc(OC)c(OC)cc2C1`: the composite z-score is 0.134 in the assay with Albumin (Bos taurus); 0.206 in assay [2]; -0.0677 in [3]; 0.342 in assay [4]; 1.01 in assay [5]; 0.868 in [6]. Moreover, the composite z-score with Sam68 (KHDRBS1) worked out at 1.31; in [7] it was 0.839; in [8], 0.922; in assay [9], 0.936; in [10], 1.19; in assay [11] it was 0.647. The composite z-score is 0.874 in assay [12]; 0.989 in [13]; 1.32 in assay [14]; 1.11 in the assay on Lefty1; -0.0709 in assay [16]. Besides, the composite Z-score in assay [1] is 0.111 (inactive). Moreover, the z-score in [15] is -0.729; in assay [17], -2.35 (inactive).

Take `CC(C)[C@@H](C(=O)O)n1cc(C2(O)CCCCC2)nn1`: the composite z-score with Albumin (Bos taurus) was 0.641; in assay [2] it was 0.089; in [3], -0.161; in [4], 0.0232; in assay [5], 0.303; in assay [6], 0.0595. Further, the composite z-score is 1.01 with Sam68 (KHDRBS1); -0.121 in assay [7]; 1.04 in assay [8]; 0.948 in assay [9]; 1.1 in assay [10]; 0.167 in assay [11]. The composite z-score in assay [12] amounted to 0.598; in [13] it was 0.486; in assay [14] it was 0.2; in the assay with Lefty1 it was 0.528; in assay [16] it was 0.0063. Besides, in [1], the composite Z-score was -0.283 (inactive). Also, the z-score in [15] was 0.0494; in [17], 0.983 (inactive).

As for `COC(=O)[C@]1(CCC(=O)OC(C)(C)C)N=C(c2ccc(OCCCO)cc2)O[C@@H]1c1ccccc1`, the composite z-score amounted to 0.0503 with Albumin (Bos taurus); 0.0834 in assay [2]; 0.153 in assay [3]; 0.687 in assay [4]; 1.83 in assay [5]; 0.569 in [6]. Further, the composite z-score was -0.116 with Sam68 (KHDRBS1); -0.483 in [7]; 0.259 in [8]; 2.76 in assay [9]; 0.527 in [10]; -0.239 in [11]. Also, the composite z-score in [12] is -0.233; in assay [13] it was 0.263; in [14], 0.16; in the assay on Lefty1 it was -0.657; in [16] it was 0.197. Moreover, in [1], the composite Z-score was 1.55 (inactive). Further, the z-score is 0.804 in assay [15] and -2.77 (inactive) in assay [17].

As to `CCCCC(=C=CC[C@@H](O)c1cccc(OCCO)c1)C[C@@H](O)c1ccccn1`, the composite z-score with Albumin (Bos taurus) was 0.416; in assay [2] it was -0.0881; in [3], -0.172; in [4] it was 0.7; in [5], 0.617; in assay [6], 0.651. The composite z-score is 1.29 in the assay on Sam68 (KHDRBS1); 0.263 in assay [7]; 0.664 in assay [8]; 2.56 in assay [9]; 0.873 in assay [10]; -0.204 in [11]. Moreover, the composite z-score in [12] is 0.837; in assay [13], 1.31; in [14], 0.605; in the assay with Lefty1, 1.2; in assay [16], 0.26. For the same compound, in [1], the composite Z-score is 0.216 (inactive). Moreover, the z-score in assay [15] was 0.0206; in [17], 0.0494 (inactive).

As for `C=CC[C@]1(C(N)=O)N=C(c2ccc(OCCCO)cc2)O[C@H]1c1ccccc1`, the composite z-score is 0.34 with Albumin (Bos taurus); -0.0284 in [2]; 0.102 in [3]; 0.779 in [4]; 0.916 in [5]; -0.137 in assay [6]. For the same compound, the composite z-score is -0.188 in the assay on Sam68 (KHDRBS1); 0.204 in assay [7]; 0.721 in [8]; 1.3 in assay [9]; 1.08 in assay [10]; 0.784 in assay [11]. Further, the composite z-score is 0.691 in assay [12]; 0.482 in [13]; 0.17 in [14]; -0.664 with Lefty1; 0.417 in [16]. Besides, in [1], the composite Z-score was 0.15 (inactive). For the same compound, the z-score was -0.852 in assay [15] and 0.004 (inactive) in assay [17].
